Measurements: PubChem BioAssay (EPA / NIEHS)
Calls of active or inactive are those of the source. Rule for the calls: active = hit-call score of the fitted dose curve at least 0.9, where 1 is the maximum; inactive = score below 0.9.

Tests used:
Conditions in all cases: mRNA level, 48 h; actives raise or lower the signal
[1] = read-out: Glutamate-cysteine ligase regulatory (GCLM), GCLM (gene 2730); test: LTEA_HepaRG_GCLM: Life Technologies and Expression Analysis (LTEA) Assay for Glutamate-cysteine ligase regulatory (GCLM) using HepaRG (AID 2283500)
Outline: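 Differentiated human HepaRG cells exposed 48 h in serum-free induction medium to 8-point half-log concentrations (top 100 uM, 0.5% DMSO), in duplicate. GCLM mRNA quantified by qRT-PCR, normalized to ACTB, GAPDH, POLR2A; bidirectional fitting versus DMSO.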

[2] = read-out: Glutathione S-transferase M3 (GSTM3), GSTM3 (gene 2947); test: LTEA_HepaRG_GSTM3: Life Technologies and Expression Analysis (LTEA) Assay for Glutathione S-transferase M3 (GSTM3) using HepaRG (AID 2283501)
Outline: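 Differentiated human HepaRG cells were exposed in duplicate for 48 h in serum-free induction medium, 8 points from 100 uM top in half-log steps, 0.5% DMSO. GSTM3 mRNA was measured by TaqMan qRT-PCR, normalized to ACTB, GAPDH and POLR2A; bidirectional fit versus DMSO.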

[3] = read-out: Heat shock 70 kDa protein 1 (HSPA1A), gene 3303; test: LTEA_HepaRG_HSPA1A: Life Technologies and Expression Analysis (LTEA) Assay for Heat shock 70 kDa protein 1 (HSPA1A) using HepaRG (AID 2283502)
Outline: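 Differentiated human HepaRG cells in serum-free induction medium were exposed in duplicate for 48 h to eight concentrations (top 100 uM, half-log steps, 0.5% DMSO). HSPA1A mRNA was quantified by qRT-PCR, normalized to ACTB, GAPDH and POLR2A, and fitted bidirectionally against DMSO.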

[4] = read-out: Hypoxia-inducible factor 1-alpha (Homo sapiens) (UniProt Q16665); test: LTEA_HepaRG_HIF1A: Life Technologies and Expression Analysis (LTEA) Assay for Hypoxia-inducible factor 1 (HIF1A) Trancription factor using HepaRG (AID 2283503)
Outline: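 HepaRG, 48 h exposure, 8-pt half-log series from 100 uM, 0.5% DMSO vehicle, duplicates. Readout: HIF1A transcript by qRT-PCR (Fluidigm array), housekeeping-normalised. Bidirectional curve fit vs DMSO baseline.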

HGF (gene 3082) = test: LTEA_HepaRG_HGF: Life Technologies and Expression Analysis (LTEA) Assay for Hepatocyte Growth Facto (HGF) using HepaRG (AID 2283505)
Outline: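 Differentiated HepaRG cells in serum-free induction medium exposed 48 h in duplicate, 8 half-log concentrations from 100 uM in 0.5% DMSO. HGF mRNA by qRT-PCR, normalised to ACTB, GAPDH, POLR2A; bidirectional fitting.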

[5] = read-out: Insulin Like Growth Factor 1 (IGF1), IGF1 (gene 3479); test: LTEA_HepaRG_IGF1: Life Technologies and Expression Analysis (LTEA) Assay for Insulin Like Growth Factor 1 (IGF1) using HepaRG (AID 2283506)
Outline: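 Differentiated human HepaRG cells were dosed for 48 h in serum-free induction medium with 0.5% DMSO, eight half-log concentrations up to 100 uM, in duplicate. IGF1 mRNA was quantified by qRT-PCR normalized to ACTB, GAPDH, POLR2A; bidirectional fitting versus DMSO.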

[6] = read-out: Intercellular Adhesion Molecule 1 (ICAM1), ICAM1 (gene 3383); test: LTEA_HepaRG_ICAM1: Life Technologies and Expression Analysis (LTEA) Assay for Intercellular Adhesion Molecule 1 (ICAM1) using HepaRG (AID 2283507)
Outline: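 Differentiated human HepaRG cells in serum-free induction medium exposed 48 h in duplicate to 8 half-log concentrations (top 100 uM, 0.5% DMSO). ICAM1 mRNA quantified by TaqMan qRT-PCR, normalized to ACTB, GAPDH and POLR2A; bidirectional fitting versus DMSO.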

[7] = read-out: Insulin-like growth factor-binding protein 1 (IGFBP1), IGFBP1 (gene 3484); test: LTEA_HepaRG_IGFBP1: Life Technologies and Expression Analysis (LTEA) Assay for Insulin-like growth factor-binding protein 1 (IGFBP1) using HepaRG (AID 2283508)
Outline: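 HepaRG cells, plated 48 h then switched to serum-free induction medium, exposed in duplicate for 48 h to 8-point half-log series from 100 uM in 0.5% DMSO. mRNA measured by qRT-PCR, normalized to ACTB/GAPDH/POLR2A; bidirectional fit versus DMSO.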

[8] = read-out: Interleukin 6 (IL6), IL6 (gene 3569); test: LTEA_HepaRG_IL6: Life Technologies and Expression Analysis (LTEA) Assay for Interleukin 6 (IL6) using HepaRG (AID 2283509)
Outline: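 HepaRG cells exposed in duplicate for 48 h to eight half-log concentrations, top 100 uM, in 0.5% DMSO serum-free induction medium. mRNA measured by qRT-PCR, normalized to ACTB, GAPDH and POLR2A. Bidirectional fit versus DMSO.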

Measured: AC50

Chain of Hypoxia-inducible factor 1-alpha (Homo sapiens) (Q16665 whole entry, looked up): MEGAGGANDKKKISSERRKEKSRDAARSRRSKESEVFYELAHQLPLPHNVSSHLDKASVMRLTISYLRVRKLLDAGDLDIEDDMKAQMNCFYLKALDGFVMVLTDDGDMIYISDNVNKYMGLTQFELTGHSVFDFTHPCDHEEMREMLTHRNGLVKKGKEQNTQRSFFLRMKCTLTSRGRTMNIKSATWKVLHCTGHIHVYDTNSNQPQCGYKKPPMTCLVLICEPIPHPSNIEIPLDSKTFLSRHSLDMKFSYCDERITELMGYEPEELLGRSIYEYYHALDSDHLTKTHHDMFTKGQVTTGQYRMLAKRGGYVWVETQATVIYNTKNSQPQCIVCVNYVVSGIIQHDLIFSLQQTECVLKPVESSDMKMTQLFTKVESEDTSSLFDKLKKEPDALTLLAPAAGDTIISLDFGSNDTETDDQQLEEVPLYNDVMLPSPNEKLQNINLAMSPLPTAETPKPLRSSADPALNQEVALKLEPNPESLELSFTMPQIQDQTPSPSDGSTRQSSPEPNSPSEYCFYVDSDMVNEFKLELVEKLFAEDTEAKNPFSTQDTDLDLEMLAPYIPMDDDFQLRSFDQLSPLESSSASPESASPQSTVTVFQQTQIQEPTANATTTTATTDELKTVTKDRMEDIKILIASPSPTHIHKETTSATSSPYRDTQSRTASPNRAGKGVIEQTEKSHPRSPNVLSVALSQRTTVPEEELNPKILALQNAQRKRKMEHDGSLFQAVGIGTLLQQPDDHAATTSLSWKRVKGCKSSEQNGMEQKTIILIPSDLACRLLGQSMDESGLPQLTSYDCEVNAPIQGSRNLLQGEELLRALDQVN

Cn1c(-c2ccccc2)cc(-c2ccccc2)[n+]1C
active: [2] 85.7 µM | [3] 40.2 µM | [5] 13.4 µM | [7] 50 µM
inactive: [1] | [4] | HGF (gene 3082) | [6] | [8]

C=CCOC(=O)C(C)(C)OC(=O)c1cc(-n2c(=O)cc(C(F)(F)F)n(C)c2=O)ccc1Cl
inactive: [1] | [2] | [3] | [4] | HGF (gene 3082) | [5] | [6] | [7] | [8]

Cc1cc(C)nc(Nc2ccccc2)n1
inactive: [1] | [2] | [3] | [4] | HGF (gene 3082) | [6] | [7] | [8]

CCNC(=O)NC(=O)C(C#N)=NOC
inactive: [1] | [2] | [3] | [4] | HGF (gene 3082) | [6] | [7] | [8]

CC(C)NC(=O)N1CC(=O)N(c2cc(Cl)cc(Cl)c2)C1=O
inactive: [2] | [3] | [4] | HGF (gene 3082) | [6] | [7] | [8]
active: [1] 27.8 µM

CCOc1nc(C(Cl)(Cl)Cl)ns1
active: [1] 1.14 µM | [2] 22.9 µM | HGF (gene 3082) 1.21 µM | [6] 1.38 µM | [7] 1.01 µM | [8] 15 µM
inactive: [3] | [4]

Nc1c(Cl)c(Cl)nc(C(=O)O)c1Cl
inactive: [1] | [2] | [3] | [4] | HGF (gene 3082) | [5] | [6] | [7]

N#Cc1c(Cl)cccc1Cl
inactive: [1] | [2] | [3] | [4] | HGF (gene 3082) | [6] | [7]

COP(=O)(OC)O/C(C)=C/C(=O)N(C)C
inactive: [1] | [2] | [3] | [4] | HGF (gene 3082) | [6] | [7]

Cc1c(COC(=O)[C@@H]2[C@H](/C=C(\Cl)C(F)(F)F)C2(C)C)cccc1-c1ccccc1
inactive: [1] | [2] | [3] | [4] | HGF (gene 3082) | [6] | [7]
active: [5] 34.7 µM

CC(C)Oc1cccc(NC(=O)c2ccccc2C(F)(F)F)c1
inactive: [1] | [2] | [3] | [4] | HGF (gene 3082) | [6] | [7]

COC(=O)NC(=S)Nc1ccccc1NC(=S)NC(=O)OC
inactive: [1] | [2] | [3] | [4] | HGF (gene 3082) | [6] | [7]
active: [5] 29.9 µM

CC(C)N1C(=O)N(c2ccccc2)CSC1=NC(C)(C)C
active: [1] 74.7 µM | [6] 74.6 µM | [7] 89.1 µM
inactive: [2] | [3] | [4] | HGF (gene 3082)

CS(=O)(=O)c1ccc(C(=O)C2C(=O)CCCC2=O)c([N+](=O)[O-])c1
inactive: [1] | [2] | [3] | [4] | HGF (gene 3082) | [6] | [7]

COC(=O)c1c(C(F)F)nc(C(F)(F)F)c(C2=NCCS2)c1CC(C)C
inactive: [1] | [2] | [3] | [4] | HGF (gene 3082) | [6] | [7] | [8]

OC(c1ccc(Cl)cc1)(c1ccc(Cl)cc1)C(Cl)(Cl)Cl
active: [2] 81.2 µM | [3] 89.3 µM | [6] 77.6 µM | [7] 73.6 µM
inactive: [1] | [4] | HGF (gene 3082)

CCSC(=O)N1CCCCCC1
inactive: [1] | [2] | [3] | [4] | HGF (gene 3082) | [6] | [7] | [8]

O=C(O)c1c(Cl)ccc2cc(Cl)cnc12
inactive: [1] | [2] | [3] | [4] | HGF (gene 3082) | [6] | [7]

CNC(=O)N(C)c1nnc(C(C)(C)C)s1
inactive: [1] | [2] | [3] | HGF (gene 3082) | [6] | [7] | [8]

CC1(C)CON(Cc2ccccc2Cl)C1=O
active: [5] 25.6 µM
inactive: [1] | [2] | [3] | [4] | HGF (gene 3082) | [6] | [7]

COCc1cnc(C2=NC(C)(C(C)C)C(=O)N2)c(C(=O)O)c1 (configuration not stated)
inactive: [1] | [2] | [3] | [4] | HGF (gene 3082) | [6] | [7] | [8]

CCOP(=S)(OCC)Oc1nc(Cl)n(C(C)C)n1
active: [5] 18.9 µM | [7] 1.57 µM
inactive: [1] | [2] | [3] | [4] | HGF (gene 3082) | [6]

CN=C=S
inactive: [1] | [2] | [3] | [4] | HGF (gene 3082) | [5] | [6] | [7]

CCN(CC)c1nc(C)cc(OP(=S)(OC)OC)n1
inactive: [1] | [2] | [3] | [4] | HGF (gene 3082) | [6] | [7]

Clc1nc(Cl)nc(Nc2ccccc2Cl)n1
inactive: [1] | [2] | [3] | [4] | HGF (gene 3082) | [6] | [7]

COCC(=O)N(c1c(C)cccc1C)C(C)C(=O)OC (configuration not stated)
inactive: [1] | [2] | [3] | [4] | HGF (gene 3082) | [6] | [7]

CC(C)(C)C(=O)C(Oc1ccc(Cl)cc1)n1cncn1 (configuration not stated)
inactive: [1] | [2] | [3] | [4] | HGF (gene 3082) | [6] | [7] | [8]
